“And” between values parts separate entries of the source, which are not always exact repeats. Equal entries are not always repeated. More than one record can exist for a structure, and the calls need not agree. The source made the active and inactive calls.
Columns and labels:
[1] = test system: PRMT1 (protein arginine N-methyltransferase 1); test: small molecules binding arginine methyltransferase PRMT1 – biochemical, small-molecule microarray, 635 nm fluorescence, primary screen (AID 1088); conditions: higher = more signal;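 also: binding of Prmt1 protein to compounds spotted on small-molecule microarray slides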
[2] = growth effects on S. cerevisiae YJM789 – YJM789 clinical isolate, OD600, 24 h, basal, primary screen (AID 1089); conditions: higher = more signal, called active from +8 up or from −8 down;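 also: growth of clinical yeast isolate S. cerevisiae YJM 789 seeded 1000 cells per well; test concentration not given here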
[3] = S. pombe growth modifiers, basal conditions – strain 972, OD600, 24 h, no modulator, primary screen (AID 1090);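 also: basal condition with compound alone and no growth modifier present; test concentration not given here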; conditions: S. pombe 972 growth, higher = more signal, called active from +8 up or from −8 down
[4] = budding yeast growth modifiers under rapamycin – strain BY4716, OD600, 96 h, primary screen (AID 1091); also: test concentration not given here; conditions: S. cerevisiae BY4716 + rapamycin, higher = more signal, called active from +8 up or from −8 down
[5] = target: Torsin-1A-interacting protein 2 (Homo sapiens) (UniProt Q8NFQ8); test: small molecules binding lysate-expressed LULL1 – cell lysate, human LULL1 lysate, 635/667 nm fluorescence, primary screen (AID 1092); conditions: small-molecule microarray, hLULL1 lysate binding, 635 nm fluorescence; higher = more signal;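 also: probe is lysate of COS7 cells overexpressing human LULL1; score merges per-feature 667 nm fluorescence with signal-to-noise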
[6] = optical density change of DRC41 E. coli – strain DRC41, OD650, 24 h, E. coli filamentation project, primary screen (AID 1093);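 also: MC1000 strain lacking acrAB efflux and sulA so SOS filamentation is blocked; test concentration not given here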; conditions: E. coli DRC41 growth, higher = more signal, called active from +8 up or from −8 down
[7] = probe aLefty2 binding to arrayed compounds – biochemical, biotinylated probe, 635/667 nm fluorescence, primary screen (AID 1094); conditions: small-molecule microarray, higher = more signal;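 also: score merges spot fluorescence near 667 nm with spot signal-to-noise ratio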
[8] = test system: Noggin (protein binding on small-molecule microarray); test: small molecules binding Noggin protein – biochemical, 635/667 nm fluorescence, primary screen (AID 1095); conditions: 635 nm fluorescence, higher = more signal;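 also: score merges 667 nm feature fluorescence with signal to noise over triplicate slides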
[9] = target: Neurogenic locus notch homolog protein 3 (Homo sapiens) (UniProt Q9UM47); test: small molecules binding NOTCH3 protein – biochemical, 635/667 nm fluorescence, primary screen (AID 1096); conditions: small-molecule microarray, 635 nm fluorescence, higher = more signal
[10] = probe aEGFR binding to arrayed compounds – biochemical, biotinylated probe, 635/667 nm fluorescence, primary screen (AID 1097); conditions: small-molecule microarray, higher = more signal;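 also: probe is a biotinylated anti-EGFR antibody binding compounds printed on slides; score combines fluorescence near 667 nm and signal to noise of each spot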
[11] = test system: Plasmodium falciparum Sir2 (PF13_0152, Sir2A); test: Plasmodium falciparum Sir2A binding compounds – biochemical, small-molecule microarray, 635 nm fluorescence, primary screen (AID 1098); conditions: fluorescence 635 nm, higher = more signal;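 also: score merges spot fluorescence intensity with its signal-to-noise ratio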
[12] = probe aDKK1 binding to arrayed compounds – biochemical, biotinylated probe, 635/667 nm fluorescence, primary screen (AID 1099); conditions: small-molecule microarray, higher = more signal;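 also: score merges 667nm spot fluorescence with signal to noise across triplicate slides; reference of the scale not given here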
[13] = probe aCHRDL2 binding to arrayed compounds – biochemical, biotinylated probe, 635/667 nm fluorescence, primary screen (AID 1100); conditions: small-molecule microarray, higher = more signal
[14] = change in splice reporter luminescence, either direction, cell-based, HEK293, spliceosome inhibition project, primary screen (AID 1101); conditions: HEK293 splicing luciferase reporter, 24 h, higher = more signal, called active from +8 up or from −8 down;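 also: HEK293 cells carrying a splicing-competent luciferase reporter gene; test concentration not given here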
[15] = target: Fibroblast growth factor 10 (Homo sapiens) (UniProt O15520); test: compounds binding fibroblast growth factor 10 – biochemical, small-molecule microarray, 635 nm fluorescence, primary screen (AID 1102); conditions: FGF10 binding, fluorescence 635 nm, higher = more signal
[16] = test system: glycogen synthase kinase-3 (GSK3A per assay name; protocol says GSK3B); test: compounds binding glycogen synthase kinase-3 – biochemical, small-molecule microarray, 635 nm fluorescence, GSK3A, primary screen (AID 1103); conditions: fluorescence 635 nm, higher = more signal; also: the record names both GSK3A and GSK3B
[17] = target: Epidermal growth factor receptor (Homo sapiens) (UniProt P00533); test: compounds binding epidermal growth factor receptor – biochemical, small-molecule microarray, 635 nm fluorescence, primary screen (AID 1104); conditions: EGFR binding, higher = more signal;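 also: score merges 667 nm emission intensity with spot signal to noise over triplicate slides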
[18] = target: Follistatin-related protein 3 (Homo sapiens) (UniProt O95633); test: compounds binding follistatin-related protein 3 – biochemical, small-molecule microarray, 635 nm fluorescence, primary screen (AID 1105); conditions: FSTL3 binding, higher = more signal;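 also: score merges emission near 667 nm and signal to noise per printed spot across three slides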
[19] = target: Dickkopf-related protein 1 (Homo sapiens) (UniProt O94907); test: small molecules binding DKK1 protein – biochemical, small-molecule microarray, 635 nm fluorescence scan, primary screen (AID 1106); conditions: higher = more signal;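 also: score merges emission near 667 nm with signal to noise over three replicate slides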
[20] = test system: Inhibin beta A chain (activin A); test: small molecules binding activin A – biochemical, small-molecule microarray, 635 nm fluorescence scan, primary screen (AID 1107); conditions: INHBA, higher = more signal;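 also: mouse activin A protein probed at 4.33 µg/mL on printed slides; score merges bound-protein fluorescence near 667 nm with spot signal-to-noise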

Sequence of Follistatin-related protein 3 (Homo sapiens) (O95633 whole entry, looked up): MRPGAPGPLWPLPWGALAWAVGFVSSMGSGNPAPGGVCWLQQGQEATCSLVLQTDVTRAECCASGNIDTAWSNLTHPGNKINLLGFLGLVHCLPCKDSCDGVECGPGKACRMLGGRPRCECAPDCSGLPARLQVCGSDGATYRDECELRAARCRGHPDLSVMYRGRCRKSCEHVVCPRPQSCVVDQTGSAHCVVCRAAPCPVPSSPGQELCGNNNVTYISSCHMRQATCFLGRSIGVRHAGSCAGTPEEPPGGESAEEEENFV
Sequence of Torsin-1A-interacting protein 2 (Homo sapiens) (Q8NFQ8 whole entry, looked up): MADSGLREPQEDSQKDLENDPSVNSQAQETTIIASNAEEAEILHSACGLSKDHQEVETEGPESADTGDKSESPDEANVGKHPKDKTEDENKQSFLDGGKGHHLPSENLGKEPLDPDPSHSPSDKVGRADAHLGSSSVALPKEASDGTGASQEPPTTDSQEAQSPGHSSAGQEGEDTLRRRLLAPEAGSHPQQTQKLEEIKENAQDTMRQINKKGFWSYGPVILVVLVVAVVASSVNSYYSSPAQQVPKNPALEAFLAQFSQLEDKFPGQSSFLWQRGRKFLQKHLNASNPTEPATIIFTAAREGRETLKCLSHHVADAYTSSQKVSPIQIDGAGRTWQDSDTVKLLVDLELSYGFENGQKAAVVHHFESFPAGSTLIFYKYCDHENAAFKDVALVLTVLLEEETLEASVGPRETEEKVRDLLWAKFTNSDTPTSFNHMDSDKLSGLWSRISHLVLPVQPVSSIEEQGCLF
Sequence of Epidermal growth factor receptor (Homo sapiens) (P00533 whole entry, looked up): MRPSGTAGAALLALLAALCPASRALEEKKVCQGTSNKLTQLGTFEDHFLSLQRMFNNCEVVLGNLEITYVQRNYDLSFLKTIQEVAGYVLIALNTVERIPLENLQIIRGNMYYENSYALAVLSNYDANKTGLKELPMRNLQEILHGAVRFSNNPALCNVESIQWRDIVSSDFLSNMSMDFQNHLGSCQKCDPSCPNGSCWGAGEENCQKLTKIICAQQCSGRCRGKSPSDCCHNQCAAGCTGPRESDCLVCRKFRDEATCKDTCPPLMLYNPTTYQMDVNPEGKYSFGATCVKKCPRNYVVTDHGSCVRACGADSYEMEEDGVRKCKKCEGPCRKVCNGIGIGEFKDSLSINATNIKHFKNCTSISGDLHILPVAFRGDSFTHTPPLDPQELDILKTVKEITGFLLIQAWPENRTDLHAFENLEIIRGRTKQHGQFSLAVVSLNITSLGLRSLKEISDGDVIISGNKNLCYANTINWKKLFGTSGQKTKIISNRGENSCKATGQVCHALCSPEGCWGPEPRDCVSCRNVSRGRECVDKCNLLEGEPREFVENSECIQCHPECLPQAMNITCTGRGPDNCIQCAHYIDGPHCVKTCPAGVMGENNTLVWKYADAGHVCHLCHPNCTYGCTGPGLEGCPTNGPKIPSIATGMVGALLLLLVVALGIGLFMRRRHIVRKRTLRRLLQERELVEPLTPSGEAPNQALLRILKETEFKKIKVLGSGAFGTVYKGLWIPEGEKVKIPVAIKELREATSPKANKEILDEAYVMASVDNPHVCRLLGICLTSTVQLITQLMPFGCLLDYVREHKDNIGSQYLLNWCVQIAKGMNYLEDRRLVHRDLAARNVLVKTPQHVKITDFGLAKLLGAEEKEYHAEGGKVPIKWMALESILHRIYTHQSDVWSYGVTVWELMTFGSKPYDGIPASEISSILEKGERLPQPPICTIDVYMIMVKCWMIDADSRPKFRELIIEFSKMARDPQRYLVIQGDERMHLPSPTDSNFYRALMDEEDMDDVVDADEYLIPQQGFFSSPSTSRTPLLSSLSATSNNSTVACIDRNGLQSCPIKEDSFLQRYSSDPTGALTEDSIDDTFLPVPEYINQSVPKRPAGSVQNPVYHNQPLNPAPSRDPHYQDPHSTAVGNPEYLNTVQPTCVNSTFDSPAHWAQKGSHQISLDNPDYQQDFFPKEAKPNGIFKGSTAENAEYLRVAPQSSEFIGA
Sequence of Neurogenic locus notch homolog protein 3 (Homo sapiens) (Q9UM47 whole entry, looked up): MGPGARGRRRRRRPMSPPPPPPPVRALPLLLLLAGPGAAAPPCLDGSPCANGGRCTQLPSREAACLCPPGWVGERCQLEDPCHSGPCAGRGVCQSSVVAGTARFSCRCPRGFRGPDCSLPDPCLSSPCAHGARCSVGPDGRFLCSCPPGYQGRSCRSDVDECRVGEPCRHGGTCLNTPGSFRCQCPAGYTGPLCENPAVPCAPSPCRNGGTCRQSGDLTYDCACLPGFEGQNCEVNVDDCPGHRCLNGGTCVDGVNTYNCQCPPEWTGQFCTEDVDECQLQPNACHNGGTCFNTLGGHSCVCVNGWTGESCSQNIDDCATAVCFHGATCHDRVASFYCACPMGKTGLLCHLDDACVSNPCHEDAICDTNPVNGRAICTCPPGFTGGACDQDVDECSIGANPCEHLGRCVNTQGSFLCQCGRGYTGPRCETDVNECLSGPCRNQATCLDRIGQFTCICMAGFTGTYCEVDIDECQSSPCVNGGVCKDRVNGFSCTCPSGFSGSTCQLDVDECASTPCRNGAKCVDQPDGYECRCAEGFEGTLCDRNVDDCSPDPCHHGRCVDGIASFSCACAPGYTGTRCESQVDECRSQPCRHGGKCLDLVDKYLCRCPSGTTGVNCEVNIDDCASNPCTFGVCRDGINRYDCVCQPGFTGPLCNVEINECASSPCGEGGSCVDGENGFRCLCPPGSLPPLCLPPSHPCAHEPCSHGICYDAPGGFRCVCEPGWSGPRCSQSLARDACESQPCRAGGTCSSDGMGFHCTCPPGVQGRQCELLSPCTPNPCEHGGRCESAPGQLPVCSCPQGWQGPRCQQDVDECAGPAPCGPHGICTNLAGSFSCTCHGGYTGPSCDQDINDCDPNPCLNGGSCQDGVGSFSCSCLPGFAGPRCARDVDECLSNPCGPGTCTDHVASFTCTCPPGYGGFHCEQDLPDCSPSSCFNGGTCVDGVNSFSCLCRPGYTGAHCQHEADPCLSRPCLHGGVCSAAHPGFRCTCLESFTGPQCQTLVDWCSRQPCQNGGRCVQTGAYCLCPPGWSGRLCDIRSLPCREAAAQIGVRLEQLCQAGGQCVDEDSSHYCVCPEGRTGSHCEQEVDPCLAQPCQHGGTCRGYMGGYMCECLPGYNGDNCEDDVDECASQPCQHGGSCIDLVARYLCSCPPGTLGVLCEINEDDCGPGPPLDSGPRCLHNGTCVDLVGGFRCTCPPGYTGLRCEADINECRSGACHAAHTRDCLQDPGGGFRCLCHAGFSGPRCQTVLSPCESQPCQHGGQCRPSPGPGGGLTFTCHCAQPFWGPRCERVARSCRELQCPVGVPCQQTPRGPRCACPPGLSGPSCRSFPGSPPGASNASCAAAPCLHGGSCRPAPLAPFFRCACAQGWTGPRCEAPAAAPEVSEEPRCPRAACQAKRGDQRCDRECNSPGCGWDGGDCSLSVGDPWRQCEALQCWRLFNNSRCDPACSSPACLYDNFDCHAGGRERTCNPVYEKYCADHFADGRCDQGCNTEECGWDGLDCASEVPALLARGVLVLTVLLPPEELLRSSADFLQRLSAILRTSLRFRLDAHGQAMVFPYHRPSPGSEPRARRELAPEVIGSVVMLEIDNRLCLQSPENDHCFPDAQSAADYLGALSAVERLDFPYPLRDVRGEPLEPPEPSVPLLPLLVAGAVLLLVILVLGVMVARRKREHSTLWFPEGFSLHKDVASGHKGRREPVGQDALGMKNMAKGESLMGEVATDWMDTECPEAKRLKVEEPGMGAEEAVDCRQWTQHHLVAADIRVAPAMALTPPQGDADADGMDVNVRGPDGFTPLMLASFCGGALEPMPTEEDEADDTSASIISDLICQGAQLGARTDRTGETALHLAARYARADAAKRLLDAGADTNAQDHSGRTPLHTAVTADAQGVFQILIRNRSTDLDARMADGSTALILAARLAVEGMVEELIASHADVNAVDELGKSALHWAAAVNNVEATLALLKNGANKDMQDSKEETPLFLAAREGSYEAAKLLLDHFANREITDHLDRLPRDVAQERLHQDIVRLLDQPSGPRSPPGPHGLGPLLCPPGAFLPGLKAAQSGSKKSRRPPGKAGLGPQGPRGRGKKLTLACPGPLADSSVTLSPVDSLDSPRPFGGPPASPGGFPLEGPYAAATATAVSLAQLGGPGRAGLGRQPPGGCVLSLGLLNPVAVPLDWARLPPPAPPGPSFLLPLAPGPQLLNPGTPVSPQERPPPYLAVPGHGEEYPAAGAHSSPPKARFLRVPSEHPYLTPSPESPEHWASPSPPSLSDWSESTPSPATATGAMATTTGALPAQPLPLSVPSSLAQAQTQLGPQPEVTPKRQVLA
Sequence of Dickkopf-related protein 1 (Homo sapiens) (O94907 whole entry, looked up): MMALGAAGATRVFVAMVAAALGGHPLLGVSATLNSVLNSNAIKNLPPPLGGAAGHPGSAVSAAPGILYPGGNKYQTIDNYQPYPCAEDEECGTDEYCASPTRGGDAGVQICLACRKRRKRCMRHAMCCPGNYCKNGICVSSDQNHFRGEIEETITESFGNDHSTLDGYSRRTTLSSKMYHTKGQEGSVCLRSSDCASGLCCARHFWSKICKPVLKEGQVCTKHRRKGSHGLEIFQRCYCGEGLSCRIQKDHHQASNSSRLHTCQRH
Sequence of Fibroblast growth factor 10 (Homo sapiens) (O15520 whole entry, looked up): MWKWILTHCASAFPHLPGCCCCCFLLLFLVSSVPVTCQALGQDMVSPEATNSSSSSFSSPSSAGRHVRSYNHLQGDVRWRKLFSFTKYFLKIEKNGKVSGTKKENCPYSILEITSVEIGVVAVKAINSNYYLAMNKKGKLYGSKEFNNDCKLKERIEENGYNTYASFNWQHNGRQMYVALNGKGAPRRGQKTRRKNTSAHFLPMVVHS

| SMILES | composite z-score [1] | z-score [2] | z-score [3] | z-score [4] | composite z-score [5] | z-score [6] | composite z-score [7] | composite z-score [8] | composite z-score [9] | composite z-score [10] | composite z-score [11] | composite z-score [12] | composite z-score [13] | z-score [14] | composite z-score [15] | composite z-score [16] | composite z-score [17] | composite z-score [18] | composite z-score [19] | composite z-score [20] |
| --- | --- | --- | --- | --- | --- | --- | --- | --- | --- | --- | --- | --- | --- | --- | --- | --- | --- | --- | --- | --- |
| C[C@@H]1CC[C@H]2C(=O)N3[C@@H](CC[C@@H](C)[C@@H]3c3ccc(-c4ccco4)cc3)C(=O)N2[C@H]1c1ccc(-c2ccco2)cc1 | 1.56 and 1.49 | -0.0519 (inactive) and -0.0158 (inactive) | 0.453 (inactive) and -1.28 (inactive) | 0.849 (inactive) and -0.324 (inactive) | 2.17 and 0.787 | 0.196 (inactive) and 0.917 (inactive) | 0.0935 and 0.525 | 1.34 and 1.77 | 1.04 and 1.06 | 0.0374 and 0.181 | 1.22 and 1.69 | 0.289 and 0.596 | 0.0051 and 1.11 | -0.328 (inactive) and -1.24 (inactive) | 0.765 and 1.37 | 1.32 and 1.28 | 0.737 and 1.7 | 1.36 and 1.4 | 1.25 and 1.68 | 1.01 and 1.92 |
| C=CCN(C(=O)C(c1cccs1)N(C(=O)/C=C\C(=O)O)C(C)(C)CO)c1ccc(OC)cc1 (stereo not given) | -0.771 and -0.469 | -2.87 (inactive) and -2.15 (inactive) | -2.09 (inactive) and -2.05 (inactive) | -2.57 (inactive) and -1.07 (inactive) | 2.03 and -0.628 | 3.5 (inactive) and 2.82 (inactive) | 0.388 and -0.0519 | -1.23 and -1.8 | -1.37 and -0.484 | -0.24 and -0.151 | 1.39 and -1.69 | -0.117 and -0.0312 | 0.599 and 0.476 | -2.61 (inactive) and -1.39 (inactive) | -0.477 and -0.869 | -0.41 and -0.514 | -0.869 and -2.11 | -1.4 and -1.37 | -0.789 and -0.497 | -1.07 and -0.761 |
| C=C(C)C(=O)OC[C@@H]1CN2[C@@H](CC[C@@H](C)[C@@H]2c2ccc(Br)cc2)C(=O)O1 | 0.819 | -0.792 (inactive) | -2.7 (inactive) | -1.52 (inactive) | 1.32 | 0.53 (inactive) | -0.247 | 0.314 | 0.259 | 0.0251 | 0.913 | -0.199 | -0.374 | -0.46 (inactive) | 0.634 | 0.399 | 0.263 | 1.08 | 0.872 | 0.984 |
| CCOC(=O)c1ccc(NC(=O)O[C@H]2[C@H](OC(=O)Nc3ccccc3)[C@H](OC(=O)Nc3ccccc3)[C@@H](OC)O[C@@H]2CO)cc1 | 1.53 | 1.65 (inactive) and 0.863 (inactive) | 1.87 (inactive) and 1.43 (inactive) | -1.19 (inactive) and 8.89 (active) | 3.01 and 3.02 | 0.626 (inactive) and 0.455 (inactive) | 0.375 and 0.0544 | 0.536 and 1.04 | 1.04 and 1.05 | 0.445 and -0.0118 | 1.45 and 1.74 | 0.968 and 0.673 | 0.873 and 0.902 | -0.285 (inactive) and -0.997 (inactive) | 1.27 and 0.968 | 1.31 and 1.33 | 0.591 and 0.218 | 1.39 and 1.38 | 0.531 and 0.259 | 0.888 and 0.327 |
| CCCNC(=O)OC[C@H]1O[C@H](CCON=C(C)CCC(=O)OC[C@H]2O[C@H](C#Cc3ccccc3)C=C[C@@H]2Oc2ccc(C)cc2)C=C[C@@H]1Oc1ccc(OC)cc1 | -0.164 | -0.142 (inactive) | -0.0152 (inactive) | 0.794 (inactive) | -0.575 | 0.165 (inactive) | -0.251 | -0.346 | -0.574 | -0.12 | 0.352 | -0.193 | -0.148 | -0.301 (inactive) | -0.397 | -0.952 | -0.501 | -0.637 | -0.121 | 0.711 |
| CC(C)N1CC=CC23O[C@@H]4C=CCCOC(=O)C4[C@H]2C(=O)N(C(C)CO)[C@@H]3C1=O (stereo not given in full) | 1.18 and -0.323 | -1.29 (inactive) and 0.11 (inactive) | -1.18 (inactive) and -1.07 (inactive) | -1.28 (inactive) and 0.687 (inactive) | 3.21 and -0.371 | 2.82 (inactive) and 2.22 (inactive) | -0.0911 and -0.043 | -1.14 and -0.975 | -0.22 and -0.455 | -0.317 and -0.308 | 0.966 and -0.2 | 0.802 and -0.0438 | 1 and 0.404 | -1.6 (inactive) and -1.03 (inactive) | -0.858 and -0.457 | -0.132 and -0.547 | -1.71 and -0.693 | -1.66 and -0.676 | -2.56 and -0.647 | 0.644 and 1.35 |
| CC[C@@H]1C(Sc2ccccc2)C(C(=O)O)[C@H](c2ccc(C)cc2)N1S(=O)(=O)c1ccc(C)cc1 (stereo not given in full) | 1.25 and 1.49 | -0.768 (inactive) and -2.59 (inactive) | 0.796 (inactive) and -0.975 (inactive) | -0.451 (inactive) and -0.576 (inactive) | 2.66 and 3.19 | -0.889 (inactive) and -0.743 (inactive) | 0.149 and -0.0615 | -0.0727 and -0.216 | 1.11 and 1.07 | -0.0025 and -0.114 | 1.68 and 1.07 | 0.46 and -0.127 | 0.731 and 0.46 | -0.0623 (inactive) and -0.895 (inactive) | 0.617 and 0.881 | 0.414 and 1.14 | -0.233 and 0.267 | 0.437 and 0.874 | -0.72 and 0.0831 | 0.653 and 0.302 |
| C=C[C@H](OC)[C@@H](O)c1ccc(OCCO)cc1 | -0.801 and -0.822 | -0.146 (inactive) and 0.665 (inactive) | 0.363 (inactive) and -0.412 (inactive) | 0.573 (inactive) and 0.329 (inactive) | -0.517 and -0.64 | -0.0467 (inactive) and 0.606 (inactive) | -0.242 and -0.0736 | -2.2 and -1.82 | -1.56 and -0.724 | -0.313 and -0.314 | 0.972 and 1.8 | -0.458 and -0.428 | 0.915 and 0.789 | -0.957 (inactive) and -0.233 (inactive) | -1.07 and -0.623 | -1.69 and -0.885 | -2.13 and -1.16 | -1.95 and -1.72 | -1.55 and -0.654 | -0.731 and -1.25 |

Source: PubChem BioAssay
